# From PubChem BioAssay (NCI)
# About 83,000 compounds went through this panel and 20% of them were active in at least one assay; those are over-represented in the sample as a whole.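 The test compound was applied at a single concentration to cells in 96-well plates for 48 hours, and percent growth was recorded.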 Unmarked numbers belong to inactive results. The source made the active and inactive calls. The calls were made as follows: active = growth percent below 10; inactive = the rest.
# System: SW-620 colon
# Assay: NCI-60 one-dose screen, 48 h (100 = growth as untreated, 0 = no growth, -100 = all killed)
# Settings: 10 µM
row,Structure (SMILES),growth
1,N#Cc1ccc(-c2nn(-c3ccc(C(=O)O)cc3)cc2CNc2cc(Cl)cc(C(F)(F)F)c2)cc1,21.2%
2,CN1C(=O)N(C)C2SC(N/N=C/c3ccccc3F)=NC21 (configuration not stated),47.4%
3,COc1cc2c(cc1OC)/C(=C\c1sc(Nc3ccc(O)cc3)nc1O)C(C(=O)O)=N2,26.8%
4,CN1CCN(c2ccc(C(=O)/C=C/c3cc(C(F)(F)F)ccc3Cl)cc2)CC1,-70.7% (active)
5,CC(=O)c1cc(C(=O)c2ccc3c(c2)NC(=O)CO3)n2ccc3ccccc3c12,93.1%
6,COc1ccc(C(=O)NC(=S)N2CCN(c3ncnc4c3cnn4-c3ccccc3)CC2)cc1,80.5%
7,CC(=O)Nc1nc(-c2ccc(N3CCN(C)CC3)c(NS(=O)(=O)c3cccc4c(N(C)C)cccc34)c2)cs1,70.9%
8,O=[N+]([O-])c1ccc(-c2nc(-c3ccccc3)c(-c3ccccc3)n2-c2ccc(S(=O)(=O)Nc3ncccn3)cc2)cc1,51.1%
9,O=C(c1ccc(Cl)cc1)C1[C@H](c2ccc(Br)cc2)[C@@H](c2ccccc2)NC12C(=O)Nc1ccc(Br)cc12 (some centres not stated),-71.6% (active)
10,O=C(CSc1nnc(-c2c[nH]c3ccccc23)n1-c1ccccc1)c1ccc(Cl)cc1,70.3%
11,Cc1noc2c(Cc3ccccc3)nn(CC(=O)N/N=C/c3ccc(Cl)cc3)c(=O)c12,51.7%
12,O=C(NO)c1ccc(CNC(=O)[C@H]2Cc3c([nH]c4ccccc34)[C@H](c3ccc(Cl)cc3)N2)cc1,-51.6% (active)
